The results in this text go back to ChEMBL document CHEMBL3433997, “St. Jude Leishmania screening dataset” (2016).

Format in all cases: functional
Assay [1] concerns the target Solute carrier family 2, facilitated glucose transporter member 1 (Homo sapiens) (UniProt P11166). The assay is described as follows: ST_JUDE_LEISH: Cytotoxicity at 2uM final concentration against transgenic Leishmania Mexicana promastigotes LmGLUT1 that are glucose transport deficient and complemented with the human glucose transporter GLUT1. Activity is measured by DNA content using SYBR green in vitro.

In assay [2] the target is Hexose transporter 1 (Plasmodium falciparum) (UniProt O97467). Description: ST_JUDE_LEISH: Cytotoxicity at 2uM final concentration against transgenic Leishmania Mexicana promastigotes LmPfHT that are glucose transport deficient and complemented with the Plasmodium falciparum hexose transporter. Activity is measured by DNA content using SYBR green in vitro.
Assay [3] concerns the target Glucose transporter (Leishmania mexicana) (UniProt O61059). The assay is described as follows: ST_JUDE_LEISH: Cytotoxicity at 2uM final concentration against transgenic Leishmania Mexicana promastigotes LmGT2 that are glucose transport deficient and complemented with the L. Mexicana glucose transporter 2. Activity is measured by DNA content using SYBR green in vitro.

Molecules are shown by their SMILES. “And” between values parts separate entries of the source, which are not always exact repeats. Equal entries are not always repeated.

One may read the inhibition as the drop in the measured response relative to a control, in per cent.

Sequence of Solute carrier family 2, facilitated glucose transporter member 1 (Homo sapiens) (P11166 whole entry): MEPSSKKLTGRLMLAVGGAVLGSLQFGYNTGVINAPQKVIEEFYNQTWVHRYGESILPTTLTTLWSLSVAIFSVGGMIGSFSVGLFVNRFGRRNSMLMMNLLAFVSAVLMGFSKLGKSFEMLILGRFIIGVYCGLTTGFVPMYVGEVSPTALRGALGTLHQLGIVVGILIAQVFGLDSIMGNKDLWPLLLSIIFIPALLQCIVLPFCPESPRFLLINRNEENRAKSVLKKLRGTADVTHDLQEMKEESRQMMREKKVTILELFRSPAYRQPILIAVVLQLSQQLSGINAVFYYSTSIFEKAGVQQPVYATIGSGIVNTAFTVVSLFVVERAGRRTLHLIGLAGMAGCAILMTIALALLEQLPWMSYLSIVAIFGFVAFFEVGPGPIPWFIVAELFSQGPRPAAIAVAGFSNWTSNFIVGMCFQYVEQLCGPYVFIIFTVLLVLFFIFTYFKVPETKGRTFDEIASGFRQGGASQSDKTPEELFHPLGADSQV

`CC(C)NC(=O)Cn1cc(C2CCN(CC3CCN(C(=O)/C=C/c4ccc(Cl)c(Cl)c4)CC3)CC2)c2ccccc21`: the inhibition in assay [1] was found to be 1.44%; in assay [2], 0.25%; in assay [3], 1.41%.
The matching figures for `COc1ccc(CC(C)NCC(O)c2cccc(Br)c2)cc1` (centres undefined): 10.3%, 8.65% and 9.13%.
As to `Oc1ccc2[nH]cc(C3=CCN(Cc4ccccc4)CC3)c2c1`, the figures for the inhibition in assay [1], in assay [2] and in assay [3] were 11.2%, 10.5% and 10.4%, respectively.
Turning to `Cc1[nH]c2ccccc2c1C1=CCN(CC2CC2C(=O)c2ccccc2)CC1` (centres undefined), the inhibition was 10.7% in assay [1], 9.13% in assay [2] and 8.4% in assay [3].
On to `O=C(Nc1cc(C(F)(F)F)cc(C(F)(F)F)c1)NC1CCC(CN2CCC(c3c[nH]c4ccccc34)CC2)CC1` (centres undefined), for which the inhibition is -2.79% and 4.32% in assay [1]; -1.6% and 4.26% in assay [2]; -0.26% and 2.03% in assay [3].
On to `CC[C@H]1CN2CC[C@@H]1C[C@H]2[C@H](O)c1cc(-c2c(C)noc2C)nc2ccc(OC)cc12`, for which the inhibition came out at 3.43% in assay [1], 4.92% in assay [2] and 6.01% in assay [3].
Turning to `CC[C@H]1CN2CC[C@H]1C[C@H]2[C@H](O)c1cc(-c2cccc(Cl)c2)nc2ccc(OC)cc12`, the inhibition in assay [1] came to 9.7%; in assay [2], 9.03%; in assay [3], 10.7%.
For the compound `CC(=O)N(Cc1cccc(-c2cccc(CNCCc3ccccc3)c2)c1)C1CCN(Cc2ccccc2)CC1`, the values for the inhibition in assay [1], in assay [2] and in assay [3] were -0.27%, 1.94% and 4.41%, respectively.
With `Cn1nc(-c2ccc(S(=O)(=O)N3CCC(CN4CCC(c5c[nH]c6ccccc56)CC4)CC3)s2)cc1C(F)(F)F`, the figures for the inhibition in assay [1], in assay [2] and in assay [3] were 0.1%, 2.15% and -1.24%, respectively.
Turning to `CN(C)c1cccc(CCNCCc2c[nH]c3ccc(Cl)cc23)c1`, the inhibition is -1.51% in assay [1], 4.45% in assay [2] and 1.58% in assay [3].
`O=C(/C=C/c1ccc(C(F)(F)F)cc1)NC1CCC(CN2CCC(c3c[nH]c4ccccc34)CC2)CC1` (centres undefined): the inhibition in assay [1] is 5.55% and -0.04%; in assay [2], 5.47% and -0.38%; in assay [3] it was 0.63% and -2.05%.
On to `Cc1ccc(/C=C/C(=O)NC2CCC(CN3CCC(c4c[nH]c5ccccc45)CC3)CC2)cc1` (centres undefined), for which the inhibition was 0.19% and 4.55% in assay [1]; 1.12% and 3.15% in assay [2]; 2.44% and 0.47% in assay [3].
For `CCOC(C(=O)OCCN(C(C)C)C(C)C)(c1ccccc1)c1ccccc1`, the inhibition in assay [1] was -0.14%; in assay [2], 0.41%; in assay [3], -0.37%.
On to `O=C(NCC(=O)N1CCC[C@H]1C(=O)O)[C@@H](Cc1ccccc1)NC(=O)[C@@H]1CCCN1C(=O)CCCc1ccc(O)cc1`, for which the inhibition in assay [2] is -1.36%; in assay [3] it was -1.68%.
Consider `CC[C@H]1CN2CC[C@@H]1C[C@H]2[C@H](O)c1cc[n+]([O-])c2ccc(OC)cc12`, for which the inhibition in assay [1] is -2.84%; in assay [2] it was -0.91%; in assay [3] it was -1.06%.
As for `O=C(/C=C/c1cccs1)NC1CCC(CN2CCC(c3c[nH]c4ccccc34)CC2)CC1` (centres undefined), the figures for the inhibition in assay [1], in assay [2] and in assay [3] were 4.14%, 5.22% and 2.51%, respectively.
As to `CCCCCCCn1c(=O)c(C(=O)Nc2c(C)cccc2C)c(O)c2ccccc21`, the inhibition is 2.89% in assay [1], 1.98% in assay [2] and 3.35% in assay [3].
Regarding `N#Cc1ccc(N(CC(=O)NCCc2ccccc2)CC2CC2)c2ccccc12`, the inhibition is 1.68% in assay [1], 0.73% in assay [2] and 0.87% in assay [3].
As to `CC[C@H]1CN2CC[C@@H]1C[C@H]2[C@H](O)c1ccnc2ccc(OC)cc12`, the results for the inhibition in assay [1], in assay [2] and in assay [3] were 0.79%, 0.55% and 3.26%, respectively.
Turning to `CCC(C)CN1CCC(N(C)c2cc(NC(=O)c3ccc(F)cc3)ccn2)CC1` (centres undefined), the inhibition in assay [1] was -0.37%; in assay [2] it was 0.64%; in assay [3], 2.38%.
For the compound `CN(C)c1cccc(CN2CC=C(c3c[nH]c4ccc(Cl)cc34)CC2)c1`, the inhibition stood at 8.22% in assay [1], 6.95% in assay [2] and 4.91% in assay [3].
Take `CC[C@H]1CN2CC[C@H]1C[C@@H]2[C@@H](OC(=O)c1ccc(Cl)cc1)c1ccnc2ccc(OC)cc12`: the inhibition in assay [1] is 1.77%; in assay [2], 0.13%; in assay [3], -1.41%.
In the case of `O=C(CSc1ccc(Cl)cc1)NC1CCC(CN2CCC(c3c[nH]c4ccccc34)CC2)CC1` (centres undefined), the inhibition in assay [1] is 5.29%; in assay [2] it was 1.76%; in assay [3] it was 2.72%.
Take `CC[C@H]1CN2CC[C@@H]1C[C@H]2[C@H](O)c1ccnc2ccc(Cl)cc12`: the inhibition is 2.97% in assay [1], 3.95% in assay [2] and 3.25% in assay [3].
With `COc1ccc(C[C@@H](C)NC[C@H](O)c2cccc(Cl)c2)cc1F`, the inhibition in assay [1] is 0.83% and 1.3%; in assay [2] it was 3.32% and 5.02%; in assay [3], 0.88% and 0.58%.
Turning to `COC(=O)c1ccc(CC(C)NCC(O)c2cccc(C(F)(F)F)c2)cc1F` (centres undefined), the inhibition in assay [1] came out at 2.16%; in assay [2], 2.23%; in assay [3] it was 2.51%.
The corresponding values for `COC(=O)c1ccc(CC(C)NCC(O)c2cccc(Cl)c2Cl)cc1` (centres undefined) are 3.29%, 2.6% and 3.04%.
Consider `O=C(CCc1ccco1)NC1CCN(CC2(c3ccc(Cl)cc3)CCC2)CC1`, for which the inhibition in assay [1] came out at 9.68%; in assay [2] it was 8.13%; in assay [3], 7.13%.
The corresponding values for `CC[C@H]1CN2CC[C@H]1C[C@H]2[C@H](O)c1cc(-c2ccc(Cl)c(Cl)c2)nc2ccc(OC)cc12` are 12.6%, 9.65% and 9.4%.
On to `COCCNCc1cccc(-c2ccc(CN(C(=O)NC3CCCCC3)C3CCN(Cc4ccccc4)CC3)cc2)c1`, for which the inhibition in assay [1] was found to be 7.28%; in assay [2], 3.57%; in assay [3], 2.09%.
`N#Cc1c(F)cc(N2CCC(NCC[C@H](N)Cc3ccc(F)c(F)c3)CC2)cc1F`: the inhibition worked out at 2.18% in assay [1], 3.63% in assay [2] and 2.33% in assay [3].
Turning to `CC(Cc1ccc(OCCOc2ccccc2)cc1)NCC(O)c1cccc(C(F)(F)F)c1` (centres undefined), the inhibition amounted to 1.79% in assay [1], 3.83% in assay [2] and 4.17% in assay [3].
Take `O=C(/C=C/c1ccc(Cl)c(Cl)c1)NC1CCC(CN2CCC(c3c[nH]c4cc(C(F)(F)F)ccc34)CC2)CC1` (centres undefined): the inhibition is 6.9% and 1.89% in assay [1]; 4.9% and -0.14% in assay [2]; 12.7% and 2.07% in assay [3].
Take `O=C(NC1CCC(CN2CCC(c3c[nH]c4ccccc34)CC2)CC1)c1cc2cccc([N+](=O)[O-])c2[nH]1` (centres undefined): the inhibition in assay [1] was -2.16%; in assay [2] it was 2.66%; in assay [3] it was -0.94%.
The corresponding values for `C/C=C1\CN2CC[C@H]1C[C@H]2[C@H](O)c1ccnc2ccc(O)cc12` are -0.15%, -0.16% and 0.93%.
